Out of some 57,000 compounds screened, about 200 (0.35%) were called active.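 The calls were made as follows: active = mean inhibition of replicates at least 50% and every single replicate also reaching 50%; inconclusive = mean inhibition at least 50% but some replicate falls below 50%; inactive = mean inhibition under 50%.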 The entries come from a sample that favours actives as a whole.
These compounds were tested against Histone-lysine N-methyltransferase EZH2 (Homo sapiens) (UniProt Q15910) (assay: inhibition of PRC2 H3K27 methylation – biochemical, DELFIA time-resolved fluorescence, single point, primary screen (AID 651548;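 also: dimethyl H3K27 on biotinylated H3 21-44 peptide detected by antibody; plate controls were median neutral control wells for no effect and median positive control wells for full effect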)). Conditions: DELFIA TRF, 1 h, at 12.5 µM, active compounds read high.
Chain of Histone-lysine N-methyltransferase EZH2 (Homo sapiens) (Q15910 whole entry, looked up): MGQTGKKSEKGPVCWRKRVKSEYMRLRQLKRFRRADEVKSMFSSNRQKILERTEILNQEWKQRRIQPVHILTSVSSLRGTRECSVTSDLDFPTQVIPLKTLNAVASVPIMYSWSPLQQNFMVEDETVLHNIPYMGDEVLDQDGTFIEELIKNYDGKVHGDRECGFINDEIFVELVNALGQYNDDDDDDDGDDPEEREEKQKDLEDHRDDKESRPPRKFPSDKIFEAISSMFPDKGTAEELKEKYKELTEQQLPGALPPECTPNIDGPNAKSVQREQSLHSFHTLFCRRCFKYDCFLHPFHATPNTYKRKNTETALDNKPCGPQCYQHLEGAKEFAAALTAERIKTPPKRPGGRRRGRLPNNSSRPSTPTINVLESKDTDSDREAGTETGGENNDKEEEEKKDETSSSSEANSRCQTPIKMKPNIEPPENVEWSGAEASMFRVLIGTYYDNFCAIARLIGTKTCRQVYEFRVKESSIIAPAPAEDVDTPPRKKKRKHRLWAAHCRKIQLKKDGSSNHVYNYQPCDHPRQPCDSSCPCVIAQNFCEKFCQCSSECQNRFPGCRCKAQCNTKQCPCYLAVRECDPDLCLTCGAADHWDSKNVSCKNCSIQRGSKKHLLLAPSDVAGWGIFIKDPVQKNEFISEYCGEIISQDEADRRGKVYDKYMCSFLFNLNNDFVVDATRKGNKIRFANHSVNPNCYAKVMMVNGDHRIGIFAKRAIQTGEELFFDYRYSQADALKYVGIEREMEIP
In the case of C[C@@H]1O[C@@H](O[C@@H]2C=C3CC[C@@H]4C(C[C@@H](O)[C@]5(C)[C@@H](c6ccc(=O)oc6)CC[C@]45O)[C@@]3(C)CC2)[C@H](O)[C@H](O)[C@H]1O[C@@H]1O[C@H](CO)[C@@H](O)[C@H](O)[C@H]1O (stereo not given in full), the inhibition is reported as 75.9% (active). For c1ccc(CCCCN2CCC(c3ccccc3)CC2)cc1, the inhibition was 11.8% (inactive). In the case of CCCCCCCCCCCCCC(=O)O[C@@H]1[C@@H](C)[C@@]2(O)[C@@H](C=C(CO)C[C@]3(O)C(=O)C(C)=C[C@@H]23)[C@@H]2C(C)(C)[C@]12OC(C)=O, the inhibition is reported as -10.7% (inactive). c1ccc2c(c1)[I+]c1ccccc1-2 was tested, and the inhibition was -3.64% (inactive). For CC(C)(Cc1c[nH]c2ccc(Cl)cc12)NCCOc1ccccc1OCC1CC1, the inhibition was 3.93% (inactive).
